# Results as given in PubChem BioAssay AID743157 (Broad Institute, 2013).
# Activity calls are given as the source filed them.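 How the source made its calls: active means cell killing, with a fitted active concentration at or below twice the top valid dose tested; inconclusive means flat fit with 30 to 70 percent signal loss, or poor fit; inactive means effect in the rising direction, plus the rest.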
# Experiment: viability loss in A549 lung cancer cells – cell-based, CellTiter-Glo luminescence, dry powder, set 4, cytotoxicity control, dose response (AID 743157)
# Conditions: CellTiter-Glo ATP luminescence, 72 h; series mostly up to 50 µM
Structure (SMILES),outcome,"activity change, negative = cytotoxicity"
Cc1c(C(=O)O)sc2nc(/C=C/c3cccc(C(N)=O)c3)[nH]c(=O)c12,inactive,
Cc1c(C(=O)O)sc2nc(/C=C/C=C/c3ccccc3)[nH]c(=O)c12,inactive,
Cc1c(C(=O)O)sc2nc(/C=C/c3cccnc3N)[nH]c(=O)c12,,-7.98% [at 12 µM] (inactive)
Cc1c(C(=O)O)sc2nc(/C=C/c3cccc(O)c3)[nH]c(=O)c12,inactive,
Cc1c(C(=O)O)sc2nc(/C=C/c3ccccc3O)[nH]c(=O)c12,inactive,
Cc1c(C(=O)O)sc2nc(/C=C/c3ccc4cc[nH]c4c3)[nH]c(=O)c12,inactive,
COc1cccc(/C=C/c2nc3sc(C(=O)O)c(C)c3c(=O)[nH]2)c1,inactive,
Cc1c(C(=O)O)sc2nc(/C=C/c3ccncc3)[nH]c(=O)c12,inactive,
Cc1c(C(=O)O)sc2nc(/C=C/C3CC3)[nH]c(=O)c12,inactive,
Cc1c(C(=O)O)sc2nc(/C=C/c3cccc([N+](=O)[O-])c3)[nH]c(=O)c12,inactive,
Cc1c(C(=O)O)sc2nc(/C=C/c3cc4ccccc4cn3)[nH]c(=O)c12,inactive,
Cc1c(C(=O)O)sc2nc(/C=C/c3cccc(=O)[nH]3)[nH]c(=O)c12,inactive,
Cc1c(C(=O)O)sc2nc(CCc3cccc(O)c3)[nH]c(=O)c12,inactive,
Cc1c(C(=O)O)sc2nc(/C=C/c3ccccc3)[nH]c(=O)c12,inactive,
Cc1c(C(=O)O)sc2nc(/C=C/c3cccc(C(=O)O)c3)[nH]c(=O)c12,inactive,
Cc1c(C(=O)O)sc2nc(/C=C/c3cccc(OC(F)(F)F)c3)[nH]c(=O)c12,inactive,
Cc1c(C(=O)O)sc2nc(/C=C/c3ccc(O)cn3)[nH]c(=O)c12,,4.16% [at 1.2 µM] (inactive)
Cc1c(C(=O)O)sc2nc(/C=C/c3cccc(C(F)(F)F)c3)[nH]c(=O)c12,inactive,
Cc1c(C(=O)O)sc2nc(/C=C/c3cccc(F)c3)[nH]c(=O)c12,inactive,
Cc1c(C(=O)O)sc2nc(/C=C/c3cnc4ccccc4c3)[nH]c(=O)c12,inactive,
Cc1c(C(=O)O)sc2nc(/C=C/c3ccnc4ccccc34)[nH]c(=O)c12,inactive,
Cc1c(C(=O)O)sc2nc(/C=C/c3ccc4ccccc4c3)[nH]c(=O)c12,inactive,
Cc1c(C(=O)O)sc2nc(/C=C/c3cccc(N4CCNCC4)c3)[nH]c(=O)c12,inactive,
Cc1c(C(=O)O)sc2nc(/C=C/c3ccc(N)nc3)[nH]c(=O)c12,inactive,
Cc1c(C(=O)O)sc2nc(/C=C/c3cccc(N)c3)[nH]c(=O)c12,inactive,
Cc1c(C(=O)O)sc2nc(/C=C/c3ccccn3)[nH]c(=O)c12,inactive,
Cc1c(C(=O)O)sc2nc(/C=C/c3ccc4[nH]ccc4c3)[nH]c(=O)c12,inactive,
Cc1c(C(=O)O)sc2nc(/C=C/c3cccnc3)[nH]c(=O)c12,inactive,
Cc1c(C(=O)O)sc2nc(/C=C/c3cccc(N4CCOCC4)n3)[nH]c(=O)c12,inactive,
Cc1c(C(=O)O)sc2nc(/C=C/c3ccc4[nH]ccc4n3)[nH]c(=O)c12,,6.14% [at 12 µM] (inactive)
